Among all 48,000 compounds or so, about 13,000 (27%) showed an effect of 50% or more. Some of the results follow.
Each compound was assayed on Wolbachia pipientis (assay: Anti-Wolbachia Cell-Based Screen). Details: 5 µM.
Assay type: functional
Design: scale not given: in the data most compounds retested in dose-response had high values

Row | SMILES | Percent Effect [%]
1 | Cc1nn2c(N3CCCC(C#N)C3)cc(-c3ccccc3)nc2c1C (stereo not given) | -8.58
2 | CNC(=O)CN1CC[C@H]2CN(C(=O)c3cccn3C)C[C@H]2C1.O=C(O)C(F)(F)F | 94.61
3 | Cc1cc(-c2cnn(CCNC(=O)C3CC3)c2C2CC2)on1 | 8.757
4 | COCCN(Cc1ccc(F)cc1Cl)C(=O)c1ccc(=O)[nH]n1 | -1.923
5 | COC(=O)C1CCCN1C(=O)c1cc(CC(C)C)no1 (stereo not given) | -6
6 | CC[C@@H](c1ccccc1)n1c(CCN)n[nH]c1=O | 91.36
7 | Cc1nc(C)n(CC2CCCN2Cc2cn(-c3ccccc3)nn2)n1 (stereo not given) | -1.626
8 | COc1cccc(N2CCN(C(=O)C(C)Oc3ccccc3)CC2=O)c1 (stereo not given) | 9.152
9 | CCCc1nnsc1C(=O)NCC1CCN(S(C)(=O)=O)CC1 | -2.324
10 | CCN1CCC(CC(=O)NCc2cc(C)nn2C)CC1 | -11.94
11 | O=C(C1CCOCC1)N1CCOC(CC2CCCCC2)C1 (stereo not given) | 10.22
12 | Cn1cccc1C(=O)N1CCO[C@H]2[C@H](OCc3cccnc3)CC[C@@H]21.O=C(O)C(F)(F)F | -1.301
13 | COc1ccccc1Nc1nc2c(s1)C(=O)CN(C(=O)CC(C)C)C2 | 106.8
14 | Cc1ccccc1C(=O)Nc1ccc(OC2CCN(C)CC2)cc1 | -1.73
15 | CCCNC(=O)CCNC1CSCCc2ccccc21 (stereo not given) | -10.65
16 | CC(C)c1cc(CN2CCC(CC(=O)O)CC2)no1 | 25.42
17 | CC(=O)c1cc(C(=O)NC2(c3ccc(Br)cc3)CC2)n(C)c1 | -0.634
18 | CCN(C)S(=O)(=O)NCC1(c2ccccc2Br)CC1 | 2.269
19 | Cc1cc(C)n(CC2CCCN2Cc2ncc(C(C)(C)C)o2)n1 (stereo not given) | 98.37
20 | Cc1ccccc1CCCN1C(=O)CC2(CCSC2)C1=O (stereo not given) | 0.3605
21 | Cc1cncc(C(=O)N2CCC(Cn3cc(-c4ccsc4)nn3)CC2)c1 | -0.4456
22 | O=C1N(c2cccc(F)c2)Cc2nc(=O)[nH]n21 | -10.2

Row | SMILES | Percent Effect [%]
23 | O=C(Cc1ccon1)NC1CC2(CCC2)Oc2ccccc21 (stereo not given) | 0.8032
24 | CN(C)S(=O)(=O)NCc1cccnc1Oc1ccc(F)cc1F | 1.253
25 | Cc1noc([C@@H]2C[C@H](NC(=O)C3CCCCC3)CN2C)n1 | -5.582
26 | CC(NC(=O)N(C)Cc1ccc2c(c1)OCCO2)c1nncn1C (stereo not given) | -31.29
27 | Cc1c(NCc2ccccc2C#N)cccc1-n1cnnn1 | 4.013
28 | CC(C)(O)c1cn(C2CCN(C(=O)CCC(F)(F)F)CC2)nn1 | 13.09
29 | C[C@@H]1CN(CCOc2ccc(Cl)cc2)CC[C@@]1(O)C1CCOCC1 | 95.64
30 | COc1ccccc1CCNC(=O)N1CCC(n2cncn2)CC1 | 106.2
31 | CC(C)N1CCN(S(=O)(=O)c2ncn(C)c2Cl)CC1 | 22.53
32 | N#Cc1nccnc1NC1CCN(c2ccccc2OC(F)F)C1 (stereo not given) | 9.423
33 | CC(C)CC(=O)N1CC(=O)N(CCc2ccccc2)CC(O)C1 (stereo not given) | 118.7
34 | CCc1n[nH]c(SCC(=O)N2CCc3[nH]nc(C4CCC4)c3C2)n1 | -5.998
35 | O=C(NCc1cn2cccnc2n1)C1CC(=O)N(Cc2cccnc2)C1 (stereo not given) | -8.48
36 | CCC1CN(C(=O)c2csc(-c3cnn(C)c3)n2)CCO1 (stereo not given) | 8.184
37 | COc1ccc(CC(=O)NC(CC(=O)O)c2ccc(F)cc2)cc1OC (stereo not given) | 11.02
38 | O=C(c1cccnc1O)N1CCC(COc2ccccc2)CC1 | -5.095
39 | Cc1nc(CN2CCN(C(=O)c3sccc3C3CC3)CC2)oc1C | 120.2
40 | CCN1C(=O)C2(CCOCC2)c2cc(NC(=O)c3csnn3)ccc21 | 5.242
41 | COCC1CN(S(=O)(=O)Cc2ccc(C)cc2)Cc2c1cnn2C.O=C(O)C(F)(F)F (stereo not given) | -11.46
42 | COCCn1ccnc1C1CCN(C(=O)C(O)c2ccc(F)cc2)CC1 (stereo not given) | -18.13
43 | CC(C)NS(=O)(=O)c1cc(C(=O)O)cc(-n2cc3c(n2)CCC3)c1 | -3.943
44 | Cc1cnn(CC2CCCCN2C(=O)CN(C)C2CC2)c1 (stereo not given) | 4.023

Row | SMILES | Percent Effect [%]
45 | O=C(NC1CCCN(CCCc2ccccc2)C1)c1ccncc1 (stereo not given) | 84.08
46 | CC(=O)Nc1nc(C2CCN(C(C)C)CC2)cs1 | 119.6
47 | Cc1nc(CNC(=O)CC2C(=O)NCCN2Cc2ccccc2C)n[nH]1 (stereo not given) | 4.07
48 | CC(C)=CCN1C[C@H]2CC[C@@H]1CN(Cc1coc(C)n1)C2 | -7.778
49 | Cc1ccc(CN2CCC(O)(Cn3ccc4ncccc43)CC2)o1.Cl | 100
50 | O=C(CCN1CCOC(Cn2cccn2)C1)NC1CCCC1 (stereo not given) | 3.251
51 | COCC(=O)N1CCC2(CCC2N(C)Cc2ccco2)CC1.O=C(O)C(F)(F)F (stereo not given) | -4.207
52 | Cc1ccc(S(=O)(=O)Nc2cnn(C3CCOCC3)c2)cc1C | 113.9
53 | CCC(CO)N(CC=C(C)C)Cc1ccsc1 (stereo not given) | -1.911
54 | O=C(O)C1(n2ccc(-c3ccco3)n2)CCN(Cc2ccccn2)CC1 | 96.1
55 | CC(C)(C)C(=O)NCCC(=O)NC(C)(C)c1ccc2c(c1)OCCO2 | 1.419
56 | O=C(NCc1csc(Br)c1)Nc1cn[nH]c1 | 91.45
57 | Cc1cc(C)nc(NCCSc2cnn[nH]2)n1 | 5.167
58 | Cc1nc(N(C)C)nc(N(C)CCc2ccncc2)c1C | 13.66
59 | CN(C)C(=O)N1CC[C@H]2[C@H]1CCN2c1nncs1.O=C(O)C(F)(F)F | -1.539
60 | CN(C)C(=O)c1c[nH]nc1C1CCN(S(=O)(=O)c2ccc(Cl)cc2)CC1 | 131.9
61 | Cc1ccn(-c2ccc(N3CCN(Cc4ccccn4)CC3)nn2)n1 | -3.971
62 | CC(C)N1CCC2(CC1)CC(NS(C)(=O)=O)c1ccccc1O2.O=C(O)C(F)(F)F (stereo not given) | 107.1
63 | COCC1CN(C(=O)Nc2cc(Cl)ccc2F)CCO1 (stereo not given) | -13.77
64 | CC(C)C(=O)NCC(=O)N(C)C1CCCN(CCc2ccccc2)C1 (stereo not given) | -4.152
65 | COc1ccc(CN2CCC(c3cc(O)nc(C)n3)C2)c(F)c1 (stereo not given) | 113.4

Source: ChEMBL document CHEMBL3988442, “University of Dundee, Small-Polar-MMV Screening Library” (2021)
